Data from PubChem BioAssay.
The source made the active and inactive calls. Cut-off read from the data, not from the text of the source: active = fold change permeability below about 0.7 or above about 1.3; inactive = in between.

Assay: compounds altering in vitro BBB leakiness – cell-based, FITC-avidin fluorescence, HTS, primary screen (AID 1963498); note: test concentration not given here
Conditions: brain endothelial barrier, actives lie on both sides

Row | Compound | fold change permeability
1 | Nc1ccc(S(=O)(=O)Nc2ccnn2-c2ccccc2)cc1 | 1.2 (inactive)
2 | Oc1ccc(/C=C/c2cc(O)cc(O)c2)cc1 | 1.7 (active)
3 | NC(N)=S | 1.3 (active)
4 | CN(C)CC/C=C1/c2ccccc2Sc2ccc(Cl)cc21 | 1.1 (inactive)
5 | O=[N+]([O-])c1ccc(-c2nc(-c3ccc(F)cc3)c(-c3ccncc3)[nH]2)cc1 | 1.4 (active)
6 | Nc1nc(N)c2nc(-c3ccccc3)c(N)nc2n1 | 1.4 (active)
7 | CN(C)C(=O)Oc1cccc([N+](C)(C)C)c1 | 0.8 (inactive)
8 | O=C(O)/C=C/c1cnc[nH]1 | 1.4 (active)
9 | CN1CCN(CCCN2c3ccccc3Sc3ccc(C(F)(F)F)cc32)CC1 | 1.2 (inactive)
10 | C[C@]12CC[C@@H]3c4ccc(O)cc4CC[C@H]3[C@@H]1CC[C@@H]2O | 1 (inactive)
11 | C=C1C[C@H]2[C@@H]3CCC4=CC(=O)CC[C@@H]4[C@H]3CC[C@]2(C)[C@@]1(OC(C)=O)C(C)=O | 1.1 (inactive)
12 | Clc1ccc2c(c1)C(N1CCNCC1)=Nc1ccccc1O2 | 1.2 (inactive)
13 | NC1(C(=O)O)CC1 | 0.9 (inactive)
14 | C[C@@H](O[C@H]1OCCN(Cc2nn(P(=O)(O)O)c(=O)[nH]2)[C@H]1c1ccc(F)cc1)c1cc(C(F)(F)F)cc(C(F)(F)F)c1 | 1.4 (active)
15 | O=C1NC(=O)C(c2ccccc2[N+](=O)[O-])=C1Nc1ccc(O)c(Cl)c1 | 1.4 (active)
16 | Nc1c(C(=O)Nc2c(F)cc(F)cc2Br)sc2nc3c(cc12)CCC3 | 0.9 (inactive)
17 | CCc1ccc(/C=C2/SC(=S)NC2=O)cc1 | 1.4 (active)
